Some test systems named below: SR leukemia; RPMI-8226 leukemia; OVCAR-8 ovarian; OVCAR-5 ovarian; OVCAR-4 ovarian; SK-OV-3 ovarian; IGROV1 ovarian; OVCAR-3 ovarian; HS 578T breast; NCI/ADR-RES ovarian.
What all share (assay): NCI-60 one-dose screen, 48 h (100 = growth as untreated, 0 = no growth, -100 = all killed)
Conditions in all cases: 10 µM unless noted

Values joined by “and” are separate entries in the source; they are usually repeats but may differ in a detail not shown here. Equal entries are not always repeated. This is part of a sample that, as a whole, favours compounds with a hit. Of some 83,000 tested, about 20% had one in any assay.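 The endpoint reported here, percent growth, reads 100 for growth as untreated, 0 for no net growth and -100 for all cells dead.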 Active and inactive are the calls of the source. The calls were made as follows: active = growth percent below 10; inactive = the rest.

Turning to `CN(C)CCCNC1=C(Cl)C(=O)c2ccccc2C1=O`, the growth with SR leukemia was -18.8% (active); in the assay on RPMI-8226 leukemia, 65% (inactive) and 45.5% (inactive); in the assay with OVCAR-8 ovarian it was 68% (inactive) and -60.7% (active); with OVCAR-5 ovarian, 98.4% (inactive) and 98.8% (inactive); with OVCAR-4 ovarian it was 17.7% (inactive) and -100% (active); with SK-OV-3 ovarian, 88.9% (inactive) and 95.9% (inactive). The growth in the assay on IGROV1 ovarian is -52.5% (active) and -98.8% (active); with OVCAR-3 ovarian it was 19.8% (inactive) and -44.6% (active); in the assay on HS 578T breast, 9.81% (active); in the assay on NCI/ADR-RES ovarian it was 103% (inactive) and 78.7% (inactive).
Consider `CC1(C)[C@@H](OC(=O)CCC(=O)O)CC[C@]2(C)[C@H]3C(=O)C=C4[C@@H]5C[C@@](C)(C(=O)O)CC[C@]5(C)CC[C@@]4(C)[C@]3(C)CC[C@@H]12`, for which the growth in the assay on SR leukemia is 94.3% (inactive) and -13% (active); in the assay with RPMI-8226 leukemia, 104% (inactive) and -42.2% (active); in the assay on OVCAR-8 ovarian, 106% (inactive) and -14.1% (active); in the assay with OVCAR-5 ovarian, 104% (inactive) and -74.9% (active); with OVCAR-4 ovarian, 87.9% (inactive) and -0.335% (active); in the assay with SK-OV-3 ovarian, 102% (inactive) and -64.1% (active). In addition, the growth was 105% (inactive) and -35.8% (active) in the assay with IGROV1 ovarian; 99.7% (inactive) and -94% (active) with OVCAR-3 ovarian; 112% (inactive) and -12.9% (active) in the assay with HS 578T breast; 107% (inactive) and -0.161% (active) with NCI/ADR-RES ovarian.
On to `O=C(Nc1cccc(Cl)c1)c1cc2ccccc2cc1O`, for which the growth was 23.4% (inactive) and 3.87% (active) in the assay on SR leukemia; -19.4% (active) and -4.12% (active) in the assay on RPMI-8226 leukemia; 11.2% (inactive) and 8.75% (active) with OVCAR-8 ovarian; 97.2% (inactive) and 56.4% (inactive) with OVCAR-5 ovarian; 29.7% (inactive) and 10.1% (inactive) in the assay with OVCAR-4 ovarian; -11.7% (active) in the assay with SK-OV-3 ovarian. Besides, the growth in the assay with IGROV1 ovarian is 22.6% (inactive) and 24.2% (inactive); in the assay with OVCAR-3 ovarian, 18.5% (inactive) and 14.7% (inactive); in the assay on HS 578T breast, 17.5% (inactive) and 21.8% (inactive); with NCI/ADR-RES ovarian, 4.12% (active) and 9.44% (active).
As for `CNc1cc(-c2cccc(OC(F)(F)F)c2)nc2ccc(N3CCCC3)cc12`, the growth with SR leukemia is -33.9% (active) and -44.7% (active) and -14.6% (active); in the assay with RPMI-8226 leukemia, -51.4% (active) and -43.5% (active) and -37.5% (active); in the assay with OVCAR-8 ovarian, 34.7% (inactive) and -26.3% (active) and -2.97% (active); in the assay on OVCAR-5 ovarian it was 55.7% (inactive) and 12.4% (inactive) and 50% (inactive); in the assay on OVCAR-4 ovarian, 53.1% (inactive) and -27.1% (active) and 22% (inactive); in the assay on SK-OV-3 ovarian, 93.5% (inactive) and 55.3% (inactive) and 92.4% (inactive). The growth was 35.5% (inactive) and -14.9% (active) and 53.2% (inactive) in the assay with IGROV1 ovarian; 85.7% (inactive) and -90.8% (active) and 84.8% (inactive) with OVCAR-3 ovarian; 88.4% (inactive) and 47.5% (inactive) and 75.7% (inactive) with HS 578T breast; 59% (inactive) and 20.9% (inactive) and 21.3% (inactive) in the assay with NCI/ADR-RES ovarian.
With `COc1cc2nc(N3CCC[C@@H](NC(=O)C4COc5ccccc5O4)C3)nc(N)c2cc1OC` (stereo not given in full), the growth is 88.3% (inactive) and 91.2% (inactive) with SR leukemia; 95.2% (inactive) and 91.4% (inactive) with RPMI-8226 leukemia; 100% (inactive) and 94.3% (inactive) with OVCAR-8 ovarian; 102% (inactive) and 97.1% (inactive) in the assay on OVCAR-5 ovarian; 101% (inactive) and 95.4% (inactive) with OVCAR-4 ovarian; 105% (inactive) and 106% (inactive) in the assay on SK-OV-3 ovarian. Also, the growth was 105% (inactive) and 108% (inactive) in the assay with IGROV1 ovarian; 105% (inactive) and 106% (inactive) in the assay on OVCAR-3 ovarian; 110% (inactive) and 109% (inactive) in the assay on HS 578T breast; 109% (inactive) and 106% (inactive) in the assay with NCI/ADR-RES ovarian.
Regarding `COc1cc2c(c(OC)c1OC)-c1ccc(OC)c(=O)cc1[C@@H](NC(C)=O)CC2`, the growth was 4.98% (active) and 2.6% (active) and 5.4% (active) with SR leukemia; 9.21% (active) and 2.34% (active) in the assay on RPMI-8226 leukemia; 10.3% (inactive) and 14.4% (inactive) with OVCAR-8 ovarian; 47.5% (inactive) and 20.8% (inactive) and 31.2% (inactive) with OVCAR-5 ovarian; 48.4% (inactive) and 57.7% (inactive) and 56.4% (inactive) with OVCAR-4 ovarian; 13.8% (inactive) and 25.8% (inactive) and 36.1% (inactive) with SK-OV-3 ovarian. Moreover, the growth in the assay with IGROV1 ovarian was 16.5% (inactive) and 15.3% (inactive); in the assay with OVCAR-3 ovarian it was -57.4% (active) and -0.335% (active) and -49% (active); with HS 578T breast, 42.6% (inactive) and -0.967% (active) and 55.1% (inactive); in the assay on NCI/ADR-RES ovarian, 0.46% (active) and 8.85% (active) and -20.9% (active).
For the compound `O=C1OC(Oc2ccc(Br)cc2)(c2ccccc2)c2ccccc21` (stereo not given), the growth with SR leukemia was 75.4% (inactive); in the assay with RPMI-8226 leukemia it was 85.8% (inactive); in the assay on OVCAR-8 ovarian, 93.9% (inactive) and 93% (inactive); with OVCAR-5 ovarian, 97.3% (inactive) and 110% (inactive); in the assay with OVCAR-4 ovarian it was 92.1% (inactive); with SK-OV-3 ovarian it was 96.1% (inactive) and 110% (inactive). For the same compound, the growth in the assay on IGROV1 ovarian is 79.7% (inactive) and 81.3% (inactive); with OVCAR-3 ovarian, 87.4% (inactive) and 68.8% (inactive); in the assay with HS 578T breast it was 97.6% (inactive) and 84.7% (inactive); in the assay on NCI/ADR-RES ovarian it was 90.8% (inactive) and 76.8% (inactive).
Regarding `CC12CCC(CC1)C(C)(C)O2`, the growth was 88.8% (inactive) with SR leukemia; 103% (inactive) with RPMI-8226 leukemia; 111% (inactive) with OVCAR-8 ovarian; 94.3% (inactive) in the assay with OVCAR-5 ovarian; 113% (inactive) in the assay with OVCAR-4 ovarian; 104% (inactive) in the assay with SK-OV-3 ovarian. Also, the growth in the assay on IGROV1 ovarian was 103% (inactive); in the assay on OVCAR-3 ovarian it was 121% (inactive); in the assay on HS 578T breast, 102% (inactive); in the assay on NCI/ADR-RES ovarian, 108% (inactive).
Consider `CC1(c2ccc3ccccc3c2)CCC(=O)O1` (stereo not given), for which the growth was 92.2% (inactive) in the assay on SR leukemia; 109% (inactive) in the assay on RPMI-8226 leukemia; 101% (inactive) in the assay with OVCAR-8 ovarian; 102% (inactive) with OVCAR-5 ovarian; 110% (inactive) in the assay with OVCAR-4 ovarian; 95.3% (inactive) with SK-OV-3 ovarian. Further, the growth with IGROV1 ovarian was 102% (inactive); in the assay on OVCAR-3 ovarian, 105% (inactive); in the assay with HS 578T breast, 125% (inactive); in the assay with NCI/ADR-RES ovarian, 105% (inactive).
For the compound `CCCCCN(CCCCC)CC(O)c1cc2c(c3ccccc13)CCCC2` (stereo not given), the growth with SR leukemia is 11.1% (inactive) and 14.2% (inactive); in the assay with RPMI-8226 leukemia, 15.4% (inactive) and 34.8% (inactive); in the assay on OVCAR-8 ovarian, 88.6% (inactive) and 94.3% (inactive); in the assay with OVCAR-5 ovarian, 66.9% (inactive) and 55.6% (inactive); with OVCAR-4 ovarian, 60.9% (inactive) and 59.9% (inactive); with SK-OV-3 ovarian, 84.2% (inactive) and 79% (inactive). Further, the growth is 48.9% (inactive) and -1.04% (active) in the assay with IGROV1 ovarian; 71.9% (inactive) and 54.4% (inactive) with OVCAR-3 ovarian; 85.6% (inactive) and 2.9% (active) in the assay with HS 578T breast; 70% (inactive) and 63.7% (inactive) with NCI/ADR-RES ovarian.
For `Cc1nnc(NC/C=C/c2ccccc2)s1`, the growth in the assay on SR leukemia was 113% (inactive); in the assay with RPMI-8226 leukemia, 102% (inactive) and 118% (inactive); in the assay on OVCAR-8 ovarian, 102% (inactive); in the assay on OVCAR-5 ovarian it was 112% (inactive); in the assay on OVCAR-4 ovarian, 102% (inactive) and 111% (inactive); in the assay on SK-OV-3 ovarian, 98.4% (inactive) and 118% (inactive). Besides, the growth in the assay with IGROV1 ovarian is 112% (inactive) and 114% (inactive); with OVCAR-3 ovarian, 99.7% (inactive); in the assay on HS 578T breast, 122% (inactive) and 105% (inactive); in the assay on NCI/ADR-RES ovarian, 103% (inactive) and 102% (inactive).
Consider `CCN(CC)C(=S)SSC(=S)N(CC)CC`, for which the growth is 3.32% (active) and 89% (inactive) in the assay on SR leukemia; 45.4% (inactive) and 110% (inactive) in the assay with RPMI-8226 leukemia; 65.8% (inactive) and 89.4% (inactive) with OVCAR-8 ovarian; 86% (inactive) and 100% (inactive) in the assay on OVCAR-5 ovarian; 76.6% (inactive) and 94.6% (inactive) in the assay with OVCAR-4 ovarian; 98.7% (inactive) and 102% (inactive) in the assay on SK-OV-3 ovarian. Also, the growth with IGROV1 ovarian was 77.5% (inactive) and 113% (inactive); in the assay with OVCAR-3 ovarian it was 68.3% (inactive) and 108% (inactive); with HS 578T breast it was 111% (inactive); in the assay on NCI/ADR-RES ovarian, 84.1% (inactive) and 106% (inactive).
On to `OC(COc1cccc2ccccc12)CN1CCN(c2ccc(Cl)cc2)CC1` (stereo not given), for which the growth was 113% (inactive) and 75.2% (inactive) in the assay on SR leukemia; 68.2% (inactive) in the assay on RPMI-8226 leukemia; 79.8% (inactive) and 87.1% (inactive) in the assay with OVCAR-8 ovarian; 84.1% (inactive) and 87.3% (inactive) with OVCAR-5 ovarian; 35.2% (inactive) and 92.1% (inactive) in the assay on OVCAR-4 ovarian; 88.8% (inactive) and 100% (inactive) in the assay on SK-OV-3 ovarian. Further, the growth was 103% (inactive) and 84.8% (inactive) with IGROV1 ovarian; 83.2% (inactive) and 116% (inactive) in the assay on OVCAR-3 ovarian; 68% (inactive) and 116% (inactive) in the assay on HS 578T breast; 88.6% (inactive) and 83.4% (inactive) in the assay on NCI/ADR-RES ovarian.
Regarding `CN(Cc1ccccc1)Cc1ccccc1`, the growth with SR leukemia was 105% (inactive); with RPMI-8226 leukemia, 110% (inactive); with OVCAR-8 ovarian it was 117% (inactive); with OVCAR-5 ovarian it was 103% (inactive); in the assay on OVCAR-4 ovarian it was 113% (inactive); in the assay on SK-OV-3 ovarian it was 113% (inactive). Moreover, the growth was 99.4% (inactive) in the assay with IGROV1 ovarian, 106% (inactive) in the assay with OVCAR-3 ovarian, 108% (inactive) in the assay with HS 578T breast and 102% (inactive) in the assay with NCI/ADR-RES ovarian.

The values above are taken from PubChem BioAssay (NCI).
